Assay results: PubChem BioAssay (NCATS)
Values joined by “and” are separate entries in the source; they are usually repeats but may differ in a detail not shown here. Identical values can stand only once. Inconclusive results are not listed. Active and inactive are the calls of the source. The call rests on the fitted dose curve; in most records, active means well fitted curve in the direction sought with a large enough effect; inconclusive means small, poorly fitted or top-dose-only effect, or another doubt; inactive means no such curve, though single readings can be large; an effect the other way counts as inactive or inconclusive. Where a SMILES comes first, the peptide text is derived from it. Bridges are numbered along the chain shown (N, C = ends). [ ]: non-standard residue; d: D form. The star is where a group is joined. X1 = CCC(C)C(N)C1=NC(C(=O)*)CS1; dOrn = NCCC[C@@H](N)C(=O)O

How the values were obtained:
[1] = target: Cytochrome P450 3A7 (Homo sapiens) (UniProt P24462); experiment: Cytochrome P450 family 3 subfamily A member 7 (CYP3A7) small molecule antagonists: luciferase biochemical qHTS assay (AID 1963596); further: on the % scale 0 is the no-effect control and ±100 the full control effect; nearly all actives have a fitted effect of over 40% in size
Sequence of Cytochrome P450 3A7 (Homo sapiens) (P24462 whole entry, looked up): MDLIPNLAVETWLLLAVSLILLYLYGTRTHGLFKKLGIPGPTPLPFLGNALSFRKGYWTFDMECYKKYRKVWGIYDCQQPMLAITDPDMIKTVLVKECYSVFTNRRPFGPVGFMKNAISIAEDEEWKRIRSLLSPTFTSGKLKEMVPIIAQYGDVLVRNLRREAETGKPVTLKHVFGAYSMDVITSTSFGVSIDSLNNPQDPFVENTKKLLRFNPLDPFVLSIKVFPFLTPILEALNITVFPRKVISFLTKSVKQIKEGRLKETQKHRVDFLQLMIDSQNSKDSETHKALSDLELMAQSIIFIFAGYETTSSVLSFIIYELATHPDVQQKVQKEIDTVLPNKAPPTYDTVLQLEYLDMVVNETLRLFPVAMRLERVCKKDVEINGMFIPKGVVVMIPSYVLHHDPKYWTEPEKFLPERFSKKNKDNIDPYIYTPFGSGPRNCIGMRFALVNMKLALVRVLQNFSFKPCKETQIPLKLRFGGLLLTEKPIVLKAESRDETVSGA
Summary of the method: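 Luminescence from luciferin released by CYP3A7 from a proluciferin substrate, read 20 min after detection reagent. Compound and enzyme-substrate mix sat 10 min before NADPH regeneration solution; reaction ran 1 h at room temperature.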

[2] = Viability qHTS for spleen associated tyrosine kinase inhibitor (SYKi) drug resistant MV4-11 cells (AID 1963824); further: nearly all actives have a fitted effect of over 35% in size; further: potency means the concentration at half of the fitted maximal effect
Summary of the method: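 SYK-inhibitor-resistant MV4-11 AML cells were seeded at 500 per well onto compound and cultured 72 hours (37 °C, 5% CO2). CellTiter-Glo was then added, and after 10 min at room temperature, luminescence gave viability.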

[3] = Quantitative highthroughput screen to assess conditional lethalithy of P12 Ichikawa cells grown in Human Plasma-Like Medium with dialyzed fetal bovine serum (HPLM+ds) (AID 1963879); details: Potency: viability; further: nearly all actives have a fitted effect of over 35% in size; further: potency means the concentration at half of the fitted maximal effect; on Viability: series mostly up to about 46 µM
Summary of the method: (§1)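 Each medium arm—HPLM with 10% dialyzed FBS, or RPMI1640 with 5 mM glucose and 10% untreated or dialyzed FBS—was screened against an 11-point, 3-fold compound titration for 48 h at 37 °C, with CellTiter-Glo luminescence as endpoint.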

[4] = Quantitative highthroughput screen to assess conditional lethalithy of P12 Ichikawa cells grown in RPMI1640 with untreated serum (RPMI+s) (AID 1963881); details: Potency: viability; further: nearly all actives have a fitted effect of over 35% in size; further: potency means the concentration at half of the fitted maximal effect;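 on Viability: series mostly up to about 46 µM; 100% = DMSO wells and 0% = empty wells without cells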
Summary of the method: as §1

[5] = Quantitative highthroughput screen to assess conditional lethalithy of SEM cells grown in RPMI1640 with unreated serum (RPMI+s) (AID 1963883); further: nearly all actives have a fitted effect of over 35% in size; further: potency means the concentration at half of the fitted maximal effect;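 on Viability: 100% = DMSO wells and 0% = empty wells without cells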
Summary of the method: as §1

[6] = Quantitative highthroughput screen to assess conditional lethalithy of SEM cells grown in RPMI1640 with dialyzed fetal bovine serum (RPMI+ds) (AID 1963884); further: nearly all actives have a fitted effect of over 35% in size; further: potency means the concentration at half of the fitted maximal effect;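 on Viability: series mostly up to about 46 µM; 100% = DMSO control wells and 0% = empty wells without cells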
Summary of the method: as §1

[7] = Cellular viability qHTS for adrenocortical cancer (ACC) cell line SW-13 (AID 1963989); details: SW-13 ACC cells viability, CellTiter-Glo, 48 h; activity (max response): stronger effect = lower value; further: nearly all actives have a fitted effect of over 65% in size; further: potency means the concentration at half of the fitted maximal effect;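 on activity (max response): cells grown in serum-free medium with ITS supplement; on the % scale 0 is the no-effect control and ±100 the full control effect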
Summary of the method: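 SW-13 cells in ITS-supplemented serum-free DMEM were plated overnight, then exposed for 48 h at 37C to compound titrations (up to 46 uM final). Viability was read by CellTiter-Glo luminescence; four-parameter logistic fits gave IC50 and efficacy.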

[8] = Cellular viability qHTS for adrenocortical cancer (ACC) cell line NCI-H295R (AID 1963990); further: nearly all actives have a fitted effect of over 60% in size; further: potency means the concentration at half of the fitted maximal effect;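 on activity change, negative = viability loss: 0% = DMSO only wells and -100% = full killing with cytotoxic reference compound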
Summary of the method: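 Luminescent ATP read-out (CellTiter-Glo, 20 min RT) after 48 h drug exposure of NCI-H295R cells; a titration up to 46 uM final. Data normalized to doxorubicin (100% inhibition) and DMSO (0%); 4-parameter fit gives IC50, max response.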

[9] = Quantitative highthroughput screen to assess conditional lethalithy of NOMO1 cells grown in RPMI1640 with untreated serum (RPMI+s) (AID 1963876); further: nearly all actives have a fitted effect of over 35% in size; further: potency means the concentration at half of the fitted maximal effect;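 on Viability: 100% = DMSO wells and 0% = empty wells without cells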
Summary of the method: as §1

[10] = Quantitative highthroughput screen to assess conditional lethalithy of NOMO1 cells grown in RPMI1640 with dialyzed fetal bovine serum (RPMI+ds) (AID 1963877); further: nearly all actives have a fitted effect of over 30% in size; further: potency means the concentration at half of the fitted maximal effect;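 on Viability: series mostly up to about 46 µM; 100% = DMSO control wells and 0% = empty wells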
Summary of the method: as §1

[11] = Quantitative highthroughput screen to assess conditional lethalithy of NOMO1 cells grown in Human Plasma-Like Medium with dialyzed fetal bovine serum (HPLM+ds) (AID 1963878); further: nearly all actives have a fitted effect of over 35% in size; further: potency means the concentration at half of the fitted maximal effect;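 on Viability: 100% = DMSO wells and 0% = empty wells on each plate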
Summary of the method: as §1

[12] = Quantitative highthroughput screen to assess conditional lethalithy of SEM cells grown in Human Plasma-Like Medium with dialyzed fetal bovine serum (HPLM+ds) (AID 1963882); further: nearly all actives have a fitted effect of over 35% in size; further: potency means the concentration at half of the fitted maximal effect; on Viability: series mostly up to about 46 µM
Summary of the method: as §1

[13] = Quantitative highthroughput screen to assess conditional lethalithy of P12 Ichikawa cells grown in RPMI1640 with dialyzed fetal bovine serum (RPMI+ds) (AID 1963880); details: Potency: P12-Ichikawa viability; further: nearly all actives have a fitted effect of over 35% in size; further: potency means the concentration at half of the fitted maximal effect;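 on Viability: 100% = DMSO wells and 0% = empty wells on each plate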
Summary of the method: as §1

CCCCc1ccc2nc(NC(=O)OC)[nH]c2c1
active: Potency [2] 0.118 µM | Potency [3] 0.0935 µM | Potency [4] 0.0833 µM | Potency [5] 0.059 µM | Potency [6] 0.0418 µM | Potency [7] 51.7 nM and 282 nM | Potency [8] 103 nM and 224 nM
inactive: Potency [1]

COc1cc(OC)c(NC(=O)c2ccc(Cc3cc4c(cc3C)C(C)(C)CCC4(C)C)o2)c(OC)c1
inactive: Potency [1]
active: Potency [2] 11.6 µM

CCOC(=O)N1c2ccc(C(F)(F)F)cc2[C@@H](N(Cc2cc(C(F)(F)F)cc(C(F)(F)F)c2)C(=O)OC)C[C@H]1CC
active: Potency [2] 7.42 µM
inactive: Potency [1] | Potency [9] | Potency [10] | Potency [11] | Potency [4] | Potency [12] | Potency [6] | activity (max response) [7] 4.35% | Potency [8]

CNC(=O)c1ccc(-c2cnc3ncc(Cc4ccc5ncccc5c4)n3n2)cc1F
inactive: Potency [1] | Potency [9] | Potency [10] | Potency [11] | Potency [3] | Potency [13] | Potency [4] | Potency [6] | activity (max response) [7] 0.555% | Potency [8]
active: Potency [2] 2.06 µM

Cn1cc(-c2ccc(F)c(C(F)(F)F)c2)nc1C1CCN(c2ncnc3[nH]ncc23)CC1
inactive: Potency [1] | Potency [2] | Potency [9] | Potency [10] | Potency [11] | Potency [3] | Potency [13] | Potency [4] | Potency [12] | activity (max response) [7] 13.1% | Potency [8]

CS(=O)c1ccc(-c2nc(-c3ccc(F)cc3)c(-c3ccncc3)[nH]2)cc1 (stereo not given)
inactive: Potency [1] | Potency [8]
active: Potency [2] 20.6 µM | Potency [9] 6.79 µM | Potency [10] 6.79 µM | Potency [11] 6.05 µM | Potency [3] 9.59 µM | Potency [13] 8.55 µM | Potency [4] 7.62 µM | Potency [12] 7.62 µM | Potency [5] 2.41 µM | Potency [6] 5.4 µM

CC(=O)N(CC(=O)N(C)C)c1ccccc1
inactive: Potency [1] | Potency [2]

CCCc1nc(C(C)(C)O)c(C(=O)O)n1Cc1ccc(-c2ccccc2-c2nn[nH]n2)cc1
inactive: Potency [1] | Potency [2] | Potency [9] | Potency [10] | Potency [11] | Potency [3] | Potency [13] | Potency [4] | Potency [12] | Potency [5] | Potency [6] | activity (max response) [7] 8.92% | Potency [8]

CNS(=O)(=O)Cc1ccc2[nH]cc(CCN(C)C)c2c1
inactive: Potency [1] | Potency [2] | Potency [9] | Potency [10] | Potency [11] | Potency [3] | Potency [13] | Potency [4] | Potency [12] | Potency [5] | Potency [6] | activity (max response) [7] 3.13%

CCCNC(=O)Nc1ccc(Oc2ncnc3cc(OC)c(OC)cc23)cc1Cl
active: Potency [2] 0.517 µM
inactive: Potency [1] | Potency [9] | Potency [11] | Potency [3] | Potency [13] | Potency [4] | activity (max response) [7] -6.45% | Potency [8]

N=C(N)c1ccc2cc(OC(=O)c3ccc(N=C(N)N)cc3)ccc2c1
active: Potency [2] 18.6 µM
inactive: Potency [1] | Potency [3] | Potency [12] | Potency [6] | activity (max response) [7] -32.1%

COc1c(OCCCN2CCOCC2)ccc2c3n(c(=NC(=O)c4cnc(N)nc4)nc12)CCN3
active: Potency [3] 0.182 µM | Potency [5] 2.04 µM

CCNC(=O)Nc1ccc2ncc(Nc3ccc(C)cc3)nc2n1
inactive: Potency [13] | Potency [4]

Nc1ncn([C@H]2C[C@H](O)[C@@H](CO)O2)c(=O)n1
active: Potency [5] 2.64 µM

CCCCCCCC(=O)OCC(O)CO (stereo not given)
inactive: Potency [1] | Potency [2] | activity (max response) [7] -7.07% | Potency [8]

C[N+]1(C)CCC(=C(c2ccccc2)c2ccccc2)CC1
inactive: Potency [1] | Potency [2] | activity (max response) [7] -4.49% | Potency [8]

Oc1ccccc1C=NCc1ccccc1
inactive: Potency [1] | Potency [2] | activity (max response) [7] 6.8% | Potency [8]

CCC(C)C(N)C1=NC(C(=O)N[C@@H](CC(C)C)C(=O)N[C@H](CCC(=O)O)C(=O)N[C@H](C(=O)N[C@H]2CCCCNC(=O)[C@H](CC(N)=O)NC(=O)[C@@H](CC(=O)O)NC(=O)[C@H](Cc3cnc[nH]3)NC(=O)[C@@H](Cc3ccccc3)NC(=O)[C@H]([C@@H](C)CC)NC(=O)[C@@H](CCCN)NC2=O)[C@@H](C)CC)CS1 (stereo not given in full) (X1-L[dE]IK[dOrn]I[dF]H[dD]N; lactam 4-C)
inactive: Potency [1] | Potency [2] | activity (max response) [7] -8.42% | Potency [8]

CC(=O)N1C[C@H](O)C[C@H]1C(=O)O
inactive: Potency [1] | Potency [2] | activity (max response) [7] 0.891% | Potency [8]

Cc1cc(=O)n(-c2ccccc2)n1C
inactive: Potency [1] | Potency [2] | activity (max response) [7] 4.16% | Potency [8]

NCCNCCNCCNCCN
inactive: activity change, negative = inhibition [1] 14.5% [at 11.5 µM] | viability, % of control [2] 109% [at 9.25 µM] | activity (max response) [7] 2.38% | activity change, negative = viability loss [8] 1% [at 9.17 µM]

CC(=O)NO
inactive: Potency [1] | Potency [2] | activity (max response) [7] 11.6% | Potency [8]

CC(=O)OC[C@H]1O[C@@H](OC(C)=O)[C@H](OC(C)=O)[C@@H]1OC(C)=O
inactive: Potency [1] | Potency [2] | activity (max response) [7] 10.4% | Potency [8]

c1ccc2c(CC3=NCCN3)cccc2c1
inactive: Potency [1] | activity (max response) [7] 1.1% | Potency [8]
active: Potency [2] 11.9 µM

NC[C@H]1O[C@H](O[C@H]2[C@H](O)[C@@H](O[C@H]3O[C@H](CO)[C@@H](O)[C@H](N)[C@H]3O)[C@H](N)C[C@@H]2N)[C@H](N)[C@@H](O)[C@@H]1O
inactive: Potency [1] | Potency [2] | activity (max response) [7] -3.44% | Potency [8]
